# ± gives the standard deviation of the averaged measurements.
# System: HCC1569
# Test: cell number relative to DMSO (% of DMSO); higher = more cells (less growth inhibition / toxicity)
# Settings: concentration: 10 µM; 24 h
# Method in brief: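 Using 384-well plates with 800 cells per well in RPMI plus 10% FBS, HCC1569 and TDF cells were exposed to compounds at 10 µM, in triplicate, for 24 h at 37 °C. Imaging of six fields per well at ×10 followed H1.0 and DAPI staining. The reported quantity, H1.0 nuclear intensity or cell number, is a median of replicates given as percent of the plate control, and HCC1569 values were smoothed for positional effects.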
# 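Also: TDF denotes transformed human dermal fibroblasts of mesenchymal origin.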
row,Compound,cell number
1,CCN(CC)CCNC(=O)c1ccc(N)cc1.Cl [Procainamide hydrochloride],98.7
2,CC1CC2C3CCC4=CC(=O)C=CC4(C)C3(F)C(O)CC2(C)C1(O)C(=O)CO (stereo not given) [Dexamethasone],100
3,O=C(O)c1ccc2ccccc2c1O.OCc1cc(C(O)CNCCCCCCOCCCCc2ccccc2)ccc1O (stereo not given) [Salmeterol xinafoate],100
4,"N#Cc1cccc(-c2c[nH]c3ncnc(N4CCOCC4)c23)c1 [3-(4-morpholino-7H-pyrrolo[2,3-d]pyrimidin-5-yl)benzonitrile]",107
5,CC(O)C(CO)NC(=O)C1CSSCC(NC(=O)C(N)Cc2ccccc2)C(=O)NC(Cc2ccccc2)C(=O)NC(Cc2c[nH]c3ccccc23)C(=O)NC(CCCCN)C(=O)NC(C(C)O)C(=O)N1 (stereo not given) [Octreotide],106
6,CC(=O)NCCc1c[nH]c2ccc(O)cc12 [N-Acetyl-5-hydroxytryptamine],101
7,CCCCCCCCC=CCCCCCCCC(=O)NCCc1ccc(O)c(O)c1 [Oleoyl dopamine],98.1
8,CN1C2CCC1CC(OC(c1ccccc1)c1ccccc1)C2.CS(=O)(=O)O (stereo not given) [Benztropine mesylate],97.2
9,CCCCCCCCCCCCCCC(O)C(O)C(N)CO (stereo not given) [Phytosphingosine],98.8
10,Cl.Cl.OCCN1CCN(CCCN2c3ccccc3Sc3ccc(C(F)(F)F)cc32)CC1 [Fluphenazine dihydrochloride],92.5
11,CCCC(=O)Oc1ccc2[nH]c(C(=O)c3cc4ccccc4[nH]3)cc2c1 [PDGF Receptor Tyrosine Kinase Inhibitor II],86.9
12,CN1CCN2c3ccccc3Cc3ccccc3C2C1.Cl (stereo not given) [Mianserin hydrochloride],105
13,CC(=O)OC(C)C[N+](C)(C)C.[Cl-] (stereo not drawn) [Acetyl-beta-methylcholine chloride],110
14,CCCCCCCCCCCCCC(=O)NC(C)C(O)c1ccccc1 [D-erythro MAPP],104
15,CC(C)CC(NC(=O)C(Cc1ccccc1)NC(=O)c1cnccn1)B(O)O (stereo not given) [Bortezomib],34.2
16,"OB1OCc2cc(F)ccc21 [5-fluoro-2,1-benzoxaborol-1(3H)-ol]",104
17,CON=C(C(=O)NC1C(=O)N2C(C(=O)[O-])=C(C[N+]3(C)CCCC3)CSC12)c1csc(N)n1 (stereo not given) [Cefepime],99.6
18,Cc1[nH]c2ccccc2c1CC(=O)N[C@@H](Cc1ccccc1)C(=O)N(C)c1ccccc1,100
19,COc1cc2oc(=O)ccc2cc1O [Isoscopoletine],105
20,CC(O)C(=O)C1=Nc2c([nH]c(N)nc2=O)NC1 (stereo not given) [Sepiapterin],105

row,Compound,cell number
1,CNC(=O)c1cc(Oc2ccc(NC(=O)Nc3ccc(Cl)c(C(F)(F)F)c3)cc2)ccn1 [Sorafenib],45.9
2,CCc1nn(CCCN2CCN(c3cccc(Cl)c3)CC2)c(=O)n1CCOc1ccccc1 [Nefazodone],98.9
3,NC(=O)C(=O)[O-].[Na+] [Sodium Oxamate],102
4,COc1cccc2c1C(=O)c1c(O)c3c(c(O)c1C2=O)CC(O)(C(=O)CO)CC3OC1CC(N)C(O)C(C)O1.Cl (stereo not given) [Doxorubicin.HCl],59.6 ± 3.9
5,O=C([O-])CCCc1ccccc1.[Na+] [Sodium Phenylbutyrate],103
6,CCCCCCCCC=CCCCCCCCC(=O)OCC(CO)OC(C)=O (stereo not given) [1-Oleoyl-2-acetyl-glycerol],98.9
7,"O=C1CSc2ccccc2N1Cc1cccc(C(F)(F)F)c1 [4-[3-(trifluoromethyl)benzyl]-2H-1,4-benzothiazin-3(4H)-one]",102
8,Cl.N=c1ccn2c(n1)OC1C(O)C(CO)OC12 (stereo not given) [Ancitabine hydrochloride],73.5
9,COc1cc2nccc(Oc3ccc(NC(=O)Nc4cc(C)on4)c(Cl)c3)c2cc1OC.O [VEGFR Tyrosine Kinase Inhibitor IV],82.4
10,C=C1CCC2OC2(C)CCC2C1CC2(C)C (stereo not given) [Caryophylline],104
11,CCCC(CCC)C(=O)[O-].[Na+] [Valproic acid sodium],108
12,COc1ccccc1N1CCN(CCN2C(=O)CC3(CCCC3)CC2=O)CC1.Cl.Cl [BMY 7378 dihydrochloride],98.3
13,O=C1c2c(O)cc(O)cc2OC(c2ccc(O)c(O)c2)C1O (racemic),108
14,COc1cccc(C(=O)NCCN2CCN(c3ccc(Cl)cc3)CC2)c1,101
15,C[n+]1cccc(C(=O)O)c1.[Cl-],99.8
16,COc1ccc(Cl)cc1C(=O)NCCc1ccc(S(=O)(=O)NC(=O)NC2CCCCC2)cc1 [Glibenclamide],101
17,Cc1cccc(C)c1OCC(C)N.Cl (stereo not given) [Mexiletene hydrochloride],104
18,Cc1ccc(NC2=CC(=O)c3sc(C)nc3C2=O)cc1 [Cdk4 Inhibitor III],26.6
19,COc1ccc2nc(S(=O)Cc3ncc(C)c(OC)c3C)[nH]c2c1 (stereo not given) [Omeprazole],100
20,NC1CONC1=O [L-Cycloserine],102 ± 2.4
